Test systems include NCI-H23 lung; NCI-H226 lung; NCI-H322M lung; HOP-62 NSCLC; NCI-H522 lung; A549/ATCC NSCLC; 786-0 renal; COLO 205 colon; DU-145 prostate.
Holding throughout (assay): NCI-60 one-dose screen, 48 h (100 = growth as untreated, 0 = no growth, -100 = all killed)
Common to all, as to conditions: 10 µM

The panel holds about 83,000 compounds, 20% with a hit somewhere; the sample as a whole holds those more often.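 How to read the values: 0–100, growth inhibition (40 = 60% inhibited); 0, no net growth; -100 to 0, cell death (-40 = 40% of starting cells died; -100 = all dead).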 Unmarked numbers belong to inactive results. The source made the active and inactive calls. The calls were made as follows: active = growth percent below 10; inactive = the rest.

On to `N=C(N)c1ccc(-c2ccc(-c3ccccc3)o2)nc1`, for which the growth was 101% in the assay with NCI-H23 lung; 90.4% in the assay on NCI-H226 lung; 91.7% in the assay on NCI-H322M lung; 91.8% with HOP-62 NSCLC; 93.8% in the assay with NCI-H522 lung; 77.8% in the assay on A549/ATCC NSCLC. For the same compound, the figures for the growth in the assay on 786-0 renal, in the assay with COLO 205 colon and with DU-145 prostate were 90.7%, -13% (active) and 103%, respectively.

For the compound `Cc1ccc(-c2n[nH]c(=O)c3noc(-c4ccc(C)cc4)c23)cc1`, the growth with NCI-H23 lung is 61.8%; in the assay on NCI-H226 lung it was 80.9%; with NCI-H322M lung it was 49.5%; in the assay on HOP-62 NSCLC, 29.2%; with NCI-H522 lung it was 16.4%; with A549/ATCC NSCLC, 36.8%. Also, the growth was 48.4% in the assay with 786-0 renal, -25.1% (active) in the assay with COLO 205 colon and 25.2% in the assay on DU-145 prostate.

Regarding `NC1=NC(=O)C(c2ccccc2)(c2ccccc2)S1`, the growth with NCI-H23 lung is 106%; in the assay with NCI-H226 lung it was 103%; with NCI-H322M lung, 111%; with HOP-62 NSCLC it was 98.1%; in the assay on NCI-H522 lung, 102%; in the assay with A549/ATCC NSCLC it was 104%. In addition, the growth in the assay on 786-0 renal is 102%; in the assay with COLO 205 colon, 117%; with DU-145 prostate, 114%.

As to `O=C(Nc1ccncc1)C(=O)c1cn(S(=O)(=O)c2cccc(Cl)c2)c2ccccc12`, the growth in the assay on NCI-H23 lung is 54.2%; in the assay on NCI-H226 lung it was 77.9%; in the assay with NCI-H322M lung, 102%; in the assay with HOP-62 NSCLC, 79.3%; in the assay with NCI-H522 lung, 32.1%; with A549/ATCC NSCLC it was 75.5%. The growth with 786-0 renal was 72.8%; with COLO 205 colon it was 117%; in the assay on DU-145 prostate, 83.9%.

In the case of `O=C1/C(=C\c2ccc(F)cc2)CN(C(=O)c2ccccc2)C/C1=C\c1ccc(F)cc1`, the growth with NCI-H23 lung is 61.8%; in the assay on NCI-H226 lung, 36.6%; with NCI-H322M lung it was 73.6%; in the assay on HOP-62 NSCLC, 53.3%; with NCI-H522 lung it was -8.75% (active); in the assay with A549/ATCC NSCLC, 49.2%. In addition, the growth in the assay with 786-0 renal is 33.6%; with COLO 205 colon, 50.9%; in the assay with DU-145 prostate, 31.7%.

On to `CCCCCCc1cc(N=Nc2ccc(S(=O)(=O)Nc3cc(C)nc(C)n3)cc2)c(O)cc1O`, for which the growth with NCI-H23 lung is 102%; with NCI-H226 lung, 98%; in the assay with NCI-H322M lung, 93.5%; with HOP-62 NSCLC, 107%; in the assay with NCI-H522 lung, 90.1%; with A549/ATCC NSCLC, 106%. Also, the growth in the assay with 786-0 renal is 102%; in the assay on COLO 205 colon, 103%; in the assay with DU-145 prostate, 114%.

Consider `N=c1c2c(-c3ccccc3)c(-c3ccccc3)n(Cc3ccccc3)c2ncn1CCCO`, for which the growth in the assay with NCI-H23 lung is 45.7%; with NCI-H226 lung it was 46.1%; in the assay on NCI-H322M lung, 34.4%; in the assay on HOP-62 NSCLC, 52.9%; with NCI-H522 lung it was 27.8%; in the assay with A549/ATCC NSCLC, 17.3%. Also, the values for the growth in the assay on 786-0 renal, in the assay on COLO 205 colon and in the assay on DU-145 prostate were 48.3%, -5.84% (active) and 34.5%, respectively.

Consider `CN(C)C=Nc1cc(Cl)ccc1Cl`, for which the growth with NCI-H23 lung is 101%; in the assay on NCI-H226 lung, 96.3%; with NCI-H322M lung, 104%; in the assay with HOP-62 NSCLC, 99.9%; in the assay on A549/ATCC NSCLC, 92.1%; in the assay on 786-0 renal it was 111%. Further, the growth was 109% in the assay on COLO 205 colon and 117% with DU-145 prostate.

In the case of `Cc1cc(Nc2ccc(Cl)cc2)nc(NCCCNc2ccnc3cc(Cl)ccc23)n1`, the growth in the assay on NCI-H23 lung is 51.2%; with NCI-H226 lung it was 102%; in the assay on NCI-H322M lung it was -0.971% (active); with HOP-62 NSCLC it was -22.6% (active); in the assay with NCI-H522 lung it was -78.8% (active); with A549/ATCC NSCLC, -55.2% (active). For the same compound, the growth with 786-0 renal is -98.7% (active); in the assay with COLO 205 colon it was -91.1% (active); with DU-145 prostate, 1.28% (active).

On to `O=C(CSSCC(=O)c1ccc(Cl)cc1)c1ccc(Cl)cc1`, for which the growth with NCI-H23 lung is 79.5%; in the assay on NCI-H226 lung it was 88.6%; with NCI-H322M lung, 72.2%; in the assay with HOP-62 NSCLC, 78.6%; with NCI-H522 lung it was 58%; with A549/ATCC NSCLC it was 63.6%. The growth in the assay with 786-0 renal is 85.9%; in the assay with COLO 205 colon, 104%; in the assay with DU-145 prostate, 94.4%.

In the case of `COc1ccc(-c2nc3sc(C4CC4)nn3c2/C=C2/C(=O)Nc3ccc(OC)cc32)cc1`, the growth with NCI-H23 lung is 82%; in the assay with NCI-H226 lung, 63.7%; with NCI-H322M lung it was 61.6%; in the assay on HOP-62 NSCLC, 80.9%; with NCI-H522 lung, 63.8%; in the assay with A549/ATCC NSCLC, 75.5%. Besides, the growth with 786-0 renal is 86%; in the assay on COLO 205 colon, 88.5%; in the assay with DU-145 prostate, 62.3%.

Turning to `O=C1/C(=C\c2ccccc2)CN(C(=O)c2ccccc2F)C/C1=C\c1ccccc1`, the growth was 33.8% in the assay on NCI-H23 lung; 27.9% in the assay on NCI-H226 lung; 74.6% with NCI-H322M lung; 17.9% with HOP-62 NSCLC; -3.31% (active) in the assay with NCI-H522 lung; 53.3% in the assay on A549/ATCC NSCLC. For the same compound, the growth in the assay with 786-0 renal was -40.8% (active); in the assay on COLO 205 colon, 14.6%; in the assay on DU-145 prostate, 7.15% (active).

As for `CCOC(=O)C(=Cc1ccc(Br)cc1)C(=O)OCC`, the growth with NCI-H23 lung is 17.6%; in the assay with NCI-H226 lung it was -33.6% (active); in the assay on NCI-H322M lung, 39%; with HOP-62 NSCLC, 0.525% (active); with NCI-H522 lung, -65.1% (active); in the assay with A549/ATCC NSCLC it was -25.6% (active). Besides, the growth in the assay with 786-0 renal is -79% (active); in the assay on COLO 205 colon, -70.5% (active); with DU-145 prostate, 6.17% (active).

As for `FC(F)(F)c1ccc(-c2cnc(Cl)nc2N2CCC3(CC2)OCCO3)cc1`, the growth in the assay on NCI-H23 lung was 94.9%; in the assay on NCI-H226 lung, 94.4%; in the assay on NCI-H322M lung, 91.7%; with HOP-62 NSCLC, 97.2%; with NCI-H522 lung it was 63.2%; with A549/ATCC NSCLC, 90.2%. Moreover, the growth in the assay on 786-0 renal is 95.5%; in the assay with COLO 205 colon it was 93.2%; in the assay on DU-145 prostate, 95.5%.

(Values after PubChem BioAssay (NCI).)
